Inconclusive results are not listed. Some compounds were tested as several samples or in several runs, with calls that do not always agree. The source made the active and inactive calls. Rule for the calls, unless noted: active = hit-call score of the fitted dose curve at least 0.9, where 1 is the maximum; inactive = score below 0.9.
How the values were obtained:
[1] = CCTE_Shafer_MEA_dev_mutual_information_norm: CCTE's Neural Network Formation Assay for Mutual Information Normalization, Shafer Lab (AID 2284091);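 for AC50: mutual information between electrodes summarised as area under curve across four recording days; potency is for a decrease in mutual information relative to DMSO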
Outline: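 Primary rat cortical neurons on PEI-coated 48-well MEA plates, 1.5 x 10^5 cells/well, exposed from day 0 through day 12 with re-dosing at DIV 5 and 9. Mutual information between electrodes recorded days 5, 7, 9, 12; trapezoidal AUC, loss-of-signal fit versus DMSO.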

[2] = CCTE_Shafer_MEA_dev_correlation_coefficient_mean: CCTE's Neural Network Formation Assay for Mean Correlation Coefficient, Shafer Lab (AID 2284093);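 for AC50: well mean pairwise spike train correlation integrated as AUC over recording days 5 to 12; potency fitted for loss of correlation relative to DMSO vehicle wells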
Outline: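 Rat cortical cultures, 1.5 x 10^5 cells/well, dosed from day 0 for 12 days. Spontaneous spikes recorded DIV 5/7/9/12; electrode-pair correlation coefficients averaged, AUC taken. Fit in loss direction vs DMSO.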

[3] = CCTE_Mundy_HCI_Cortical_Synap_Neur_Matur_NeuriteSpotCountPerNeuriteLength: CCTE's Synaptogenesis and Neurite Maturation Assay in rat cortical cells for Neurite Spot Count per Neurite Length, Mundy Lab (AID 2284210)
Outline: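 Rat primary cortical cultures, AraC added at DIV 5 to suppress glia; chemical exposure from DIV 7 to DIV 12. Fixed cells stained for MAP2 and synaptophysin plus Hoechst; synaptophysin puncta per neurite length quantified by high-content imaging, relative to DMSO.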

[4] = CCTE_Mundy_HCI_Cortical_NOG_NeuriteLength: CCTE's Neurite Outgrowth Assay in rat cortical cells for Neurite Length, Mundy Lab (AID 2284213);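 for AC50: neurites imaged about 48 to 50 h after chemical exposure began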
Outline: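 Neurite length was read by high-content imaging of βIII-tubulin-labelled neurites in rat primary cortical cultures. Activity was fitted relative to DMSO.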

[5] = CCTE_Mundy_HCI_Cortical_Synap_Neur_Matur_NeuriteLength: CCTE's Synaptogenesis and Neurite Maturation Assay in rat cortical cells for Neurite Length, Mundy Lab (AID 2284214)
Outline: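 Rat cortical neurons, AraC at DIV 5; compound + media change DIV 7, end DIV 12 (288.33 h). Fix, MAP2/synaptophysin/Hoechst immunostain, automated HCI of neurite length vs DMSO.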

[6] = CCTE_Mundy_HCI_Cortical_Synap_Neur_Matur_NeuriteSpotCountPerNeuron: CCTE's Synaptogenesis and Neurite Maturation Assay in rat cortical cells for Neurite Spot Count per Neuron Count, Mundy Lab (AID 2284215)
Outline: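 Synapse density is scored as synaptophysin spots along neurites per neuron in fixed rat cortical neurons, measured at DIV 12 after chemical dosing at DIV 7. DMSO is the negative control and activity baseline.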

[7] = TAMU_PeakParms_SingleDonor1434_Chronotropy: Texas A&M University (TAMU) 1.5-hr Human Induced Pluripotent Stem Cell (iPSC)-derived Cardiomyocytes Calcium (Ca+2) Flux Assay for Cardiotoxicity: Chronotropy (changes in peak frequency) (AID 2284217); settings: actives raise or lower the signal
Outline: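 iPSC-CMs, donor 1434; 4 conc (0.2–100 uM), 0.5% v/v DMSO, 90 min, 37C/5% CO2; Ca2+ flux fluorescence → peak.freq.avg; peak.freq.avg = 0 dropped; bidirectional fit vs DMSO; EC05 POD.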

[8] = CCTE_Mundy_HCI_Cortical_Synap_Neur_Matur_SynapseCount: CCTE's Synaptogenesis and Neurite Maturation Assay in rat cortical cells for Synapse Count, Mundy Lab (AID 2284218)
Outline: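 Primary rat cortical culture; AraC DIV 5 to arrest glia; compound + media change DIV 7; terminated DIV 12. PFA/Hoechst fix, anti-MAP2 + anti-synaptophysin immunostain; HCI synapse count/neuron; DMSO = baseline.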

[9] = CCTE_Mundy_HCI_hN2_NOG_NeuriteLength: CCTE's Neurite Outgrowth Assay in human hN2 cells for Neurite Length, Mundy Lab (AID 2284220; active = hit-call score of the fitted dose curve at least 0.9, where 1 is the maximum)
Outline: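 Read-out is neurite length from high-content imaging of βIII-tubulin/Alexa Fluor-488-labelled neurons, referenced to DMSO controls.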

[10] = CCTE_Mundy_HCI_hN2_NOG_NeuronCount: CCTE's Neurite Outgrowth Assay in human hN2 cells for Neuron Count, Mundy Lab (AID 2284221; active = hit-call score of the fitted dose curve at least 0.9, where 1 is the maximum)
Outline: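 Read-out is the number of betaIII-tubulin-positive neurons imaged by automated high-content analysis, with DMSO as negative control.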

[11] = CCTE_Mundy_HCI_Cortical_Synap_Neur_Matur_CellBodySpotCount: CCTE's Synaptogenesis and Neurite Maturation Assay in rat cortical cells for Cell Body Spot Count, Mundy Lab (AID 2284223)
Outline: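 Synapse number at neuronal cell bodies was quantified as synaptophysin puncta per neuron in rat cortical cultures exposed from DIV 7 to DIV 12. Values were normalised to DMSO.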

[12] = CCTE_Mundy_HCI_hNP1_Pro_ResponderAvgInten: CCTE's Proliferation Assay in human neuroprogenitor cells, Mundy Lab (AID 2284224; active = hit-call score of the fitted dose curve at least 0.9, where 1 is the maximum;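 note: human neural progenitor cells hNP1 derived from WA09 embryonic stem cells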)
Outline: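 Proliferation read as average intensity of BrdU-positive cells, imaged at 26.25 h post-dosing: chemical exposure started after 40–44 h culture, BrdU during final 4 h, paraformaldehyde fixation. Positive-direction fit relative to DMSO.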

[13] = UKN2_HCS_IMR90_neural_migration: University of Konstanz (UKN) Leist Lab Neural Crest Cell Migration Assay in human induced IMR90 Pluripotent Stem Cells (UKN2) (AID 2284204); settings: actives raise or lower the signal
Outline: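 iPSC-derived IMR90 neural crest cells seeded around stoppers on PLO/laminin/fibronectin; migration started in N2-S medium with EGF/FGF, compounds added after 24 h for 24 h. Migration into cell-free area imaged after calcein-AM/Hoechst staining; bidirectional fit versus DMSO.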

[14] = IUF_NPC1b_proliferation_BrdU_72hr: Leibniz Research Institute for Environmental Medicine (IUF) 72-hour Neural Progenitor Cell Bromodeoxyuridine (BrdU) Proliferation Assay (NPC1b) (AID 2284207)
Outline: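 BrdU luminescence ELISA quantified DNA synthesis over the last 16 h of a 72 h exposure, fitted against DMSO. Primary hNPC spheres from gestational week 16-19 cortex grown with EGF/FGF at 37C, pH 7.2-7.6.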

[15] = IUF_NPC1a_proliferation_area_72hr: Leibniz Research Institute for Environmental Medicine (IUF) 72-hour Neural Progenitor Cell Proliferation Area Assay (NPC1a) (AID 2284208)
Outline: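 Proliferation is scored as sphere area gain in primary human fetal neural progenitors treated for 72 h in EGF/FGF-containing medium. Viability, LDH and BrdU readouts come from the same wells.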

[16] = IUF_NPC1_viability_72hr: Viability Assessment at 72 hours in the Leibniz Research Institute for Environmental Medicine (IUF) Neural Progenitor Cell Proliferation Assay (NPC1) (AID 2284209)
Outline: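 hNPC spheres, 1/well, EGF+FGF medium, 37C/5% CO2; dosed day 0, 72 h, no re-dosing. Resazurin reduction (alamar blue) fluorescence; DMSO = negative control/baseline; growth-factor-free wells as positive control.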

[17] = CCTE_Mundy_HCI_Cortical_Synap_Neur_Matur_BPCount: CCTE's Synaptogenesis and Neurite Maturation Assay in rat cortical cells for Branch Point Count, Mundy Lab (AID 2284211)
Outline: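 Rat primary cortical cultures, AraC added DIV 5; chemicals dosed DIV 7 through DIV 12. Fixed cells stained for MAP2, synaptophysin and Hoechst; neurite branch points counted by automated high-content imaging, fitted relative to DMSO.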

[18] = CCTE_Mundy_HCI_Cortical_NOG_NeuriteCount: CCTE's Neurite Outgrowth Assay in rat cortical cells for Neurite Count, Mundy Lab (AID 2284212);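 note: cells fixed about two days after chemical exposure began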
Outline: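 Neurite number per cell from high-content imaging of betaIII-tubulin immunostaining, with Hoechst nuclear counterstain.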

[19] = CCTE_Mundy_HCI_Cortical_Synap_Neur_Matur_NeuriteCount: CCTE's Synaptogenesis and Neurite Maturation Assay in rat cortical cells for Neurite Count, Mundy Lab (AID 2284222);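 note: exposure from day 7 to day 12 in vitro with readout at day 12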
Outline: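 Primary rat cortical cells were plated, treated with AraC at DIV 5, then exposed to chemicals from DIV 7 through DIV 12. After fixation and immunostaining for MAP2 and synaptophysin, imaging quantified neurites, with DMSO as the negative control.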

[20] = CCTE_Mundy_HCI_hN2_NOG_NeuriteCount: CCTE's Neurite Outgrowth Assay in human hN2 cells for Neurite Count, Mundy Lab (AID 2284219; active = hit-call score of the fitted dose curve at least 0.9, where 1 is the maximum)
Outline: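 In this morphology assay, hNP1-derived neurons received test chemical 2 h post-plating and were fixed two days later in warm paraformaldehyde/sucrose containing Hoechst 33342. Neurites, labelled by rabbit anti-βIII-tubulin (1:800) and Alexa Fluor-488 (1:500), were counted automatically.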

Compound: ClC1=C(Cl)[C@]2(Cl)[C@@H]3[C@@H]4C[C@@H]([C@H]5O[C@@H]45)[C@@H]3[C@@]1(Cl)C2(Cl)Cl
- AC50 [1]: 15 µM (active)
- AC50 [2]: 23.6 µM (active)
- AC50 [3]: 25.5 µM (active)
- AC50 [4]: 8.83 µM (active)
- AC50 [5]: 12.8 µM (active)
- AC50 [6]: 13 µM (active)
- AC50 [7]: 4.73 µM (active)
- AC50 [8]: 13.2 µM (active)
- outcome [9]: inactive
- AC50 [10]: 50 µM (active)
- AC50 [11]: 24 µM (active)
- AC50 [12]: 25.2 µM (active)

Compound: O=S(=O)(O)C(F)(F)C(F)(F)C(F)(F)C(F)(F)C(F)(F)C(F)(F)F
- outcome [1]: inactive
- outcome [2]: inactive
- outcome [13]: inactive
- outcome [14]: inactive
- outcome [15]: inactive
- outcome [16]: inactive
- outcome [3]: inactive
- outcome [17]: inactive
- outcome [18]: inactive
- outcome [4]: inactive
- outcome [5]: inactive
- outcome [6]: inactive
- outcome [8]: inactive
- outcome [19]: inactive
- outcome [11]: inactive
- outcome [12]: inactive

Compound: CCC(C)(c1ccc(O)cc1)c1ccc(O)cc1
- outcome [1]: inactive
- outcome [2]: inactive

Compound: ClC(Cl)=C(c1ccc(Cl)cc1)c1ccc(Cl)cc1
- AC50 [1]: 2.19 µM (active)
- AC50 [2]: 3.9 µM (active)

Compound: c1cc2ccc3cccc4ccc(c1)c2c34
- outcome [1]: inactive
- outcome [2]: inactive
- AC50 [7]: 50 µM (active)

Compound: C=CC(N)=O
- outcome [1]: inactive
- outcome [2]: inactive
- outcome [14]: inactive
- outcome [15]: inactive
- outcome [16]: inactive
- outcome [3]: inactive
- outcome [17]: inactive
- outcome [18]: inactive
- outcome [4]: inactive
- outcome [5]: inactive
- outcome [6]: inactive
- outcome [7]: inactive
- outcome [8]: inactive
- outcome [20]: inactive
- outcome [9]: inactive
- outcome [10]: inactive
- outcome [19]: inactive
- outcome [11]: inactive

Compound: Clc1ccc(C(c2ccccc2Cl)C(Cl)(Cl)Cl)cc1 (stereo not given)
- AC50 [1]: 0.0113 µM (active)
- AC50 [2]: 0.199 µM (active)

Compound: NS(=O)(=O)C(F)(F)C(F)(F)C(F)(F)C(F)(F)C(F)(F)C(F)(F)C(F)(F)C(F)(F)F
- outcome [1]: inactive
- AC50 [2]: 22.6 µM (active)
- outcome [2]: inactive

Compound: O=C(O)C(F)(F)C(F)(F)C(F)(F)C(F)(F)C(F)(F)C(F)(F)C(F)(F)C(F)(F)F
- outcome [1]: inactive
- outcome [2]: inactive

Compound: ClC1=C(Cl)[C@]2(Cl)[C@@H]3[C@@H](Cl)[C@H]4O[C@H]4[C@@H]3C1(Cl)C2(Cl)Cl
- outcome [1]: inactive
- AC50 [2]: 27.5 µM (active)
- outcome [3]: inactive
- AC50 [17]: 3.36 µM (active)
- AC50 [18]: 16.6 µM (active)
- AC50 [4]: 16 µM (active)
- AC50 [5]: 4.05 µM (active)
- AC50 [6]: 8.58 µM (active)
- AC50 [8]: 9.03 µM (active)
- AC50 [20]: 13.2 µM (active)
- AC50 [9]: 13.1 µM (active)
- AC50 [10]: 5.59 µM (active)
- outcome [19]: inactive
- AC50 [11]: 9.92 µM (active)
- AC50 [12]: 15.8 µM (active)

Source: PubChem BioAssay (EPA / NIEHS)
